From PubChem
ELG1 genotoxic: qHTS screen for small molecules that induce genotoxicity in human embryonic kidney (HEK293T) cells expressing luciferase-tagged ELG1 | HEK293T ELG1-luciferase reporter, luminescence, 16 h | Potency, µM (doses to about 46 µM), usual class: activators | hit rate 1.3% among 330,000 | AID 504466, 2011; also: nearly all actives have a fitted effect of over 60% in size
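Genotoxic stress is detected as increased luminescence from luciferase-tagged ELG1 in HEK293T cells, measured with ONE-Glo after a 16 hr treatment at 37 °C.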
FLuc counter: qHTS profiling assay for firefly luciferase inhibitor/activator using purifed enzyme and Km concentrations of substrates (counterscreen for miR-21 project). Luciferin 4-monooxygenase (Photinus pyralis), P08659. Potency, µM (series often up to 57.5 µM), most hits filed as inhibitors. hit rate 6.9% among 360,000. purified FLuc, Km substrates, luminescence inhibition; also: nearly all actives have a fitted effect of over 55% in size
Target sequence (P08659 whole entry, looked up): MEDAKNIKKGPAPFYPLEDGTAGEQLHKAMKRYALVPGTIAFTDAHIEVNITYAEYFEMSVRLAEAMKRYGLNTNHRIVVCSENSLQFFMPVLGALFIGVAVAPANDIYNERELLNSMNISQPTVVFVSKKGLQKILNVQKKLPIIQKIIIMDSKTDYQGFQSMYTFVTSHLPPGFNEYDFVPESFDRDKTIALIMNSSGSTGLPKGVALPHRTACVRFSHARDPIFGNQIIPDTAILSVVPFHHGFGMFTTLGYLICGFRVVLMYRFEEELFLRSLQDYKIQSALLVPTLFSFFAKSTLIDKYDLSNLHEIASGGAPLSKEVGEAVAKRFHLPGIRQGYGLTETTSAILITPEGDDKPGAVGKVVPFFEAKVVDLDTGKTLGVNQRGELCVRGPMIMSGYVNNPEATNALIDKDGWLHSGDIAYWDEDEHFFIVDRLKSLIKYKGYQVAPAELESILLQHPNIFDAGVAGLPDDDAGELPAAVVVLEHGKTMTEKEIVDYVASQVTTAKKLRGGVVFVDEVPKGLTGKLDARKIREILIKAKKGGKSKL
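Purified P. pyralis luciferase, 10 nM final, with Km-level 10 uM D-luciferin and 10 uM ATP in 50 mM Tris acetate pH 7.5, 10 mM Mg acetate, 0.01% Tween-20, 0.05% BSA; 6-point qHTS titration about 60 µM downward; luminescence read.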
NPC1 promoter act: qHTS Assay for NPC1 Promoter Activators. AID 485313, 2010. Huh7 NPC1 promoter luciferase reporter, 24 h. hit rate 2.4% among 320,000. Potency, µM (top dose mostly 9.22 µM), hits mostly activators; also: nearly all actives have a fitted effect of over 60% in size
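NPC1 promoter–luciferase Huh7 cells; 24 h compound; luminescence.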
Rab9 promoter act: qHTS Assay for Rab9 Promoter Activators | Huh7 Rab9 promoter-luciferase reporter, luminescence, 24 h | Potency, µM (doses to about 9.22 µM), most hits filed as activators | hit rate 2.8% among 320,000 | AID 485297, 2010; also: nearly all actives have a fitted effect of over 60% in size
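Promoter activation is measured as luciferase luminescence in Huh7 cells stably transfected with a Rab9 promoter–luciferase construct, following 24 h compound exposure at 37 °C and 10 min reagent incubation at ambient temperature.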
SMN2 splice enh: qHTS Assay for Enhancers of SMN2 Splice Variant Expression; HEK293 SMN2-luciferase splicing reporter, luminescence, 30-36 h; Potency, µM (titrated, usually from 46.1 µM), usual class: activators; hit rate 2.8% among 210,000; AID 1458, 2008; also: nearly all actives have a fitted effect of over 55% in size
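HEK293 cells carry an SMN2 minigene-luciferase reporter in which exon 7 inclusion puts luciferase in frame. Cells were seeded at 2000 cells/well, attached for 10-12 hours, then exposed to compounds for 30-36 hours at 37C before ONE-Glo luminescence.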
Hits are given with their value; 0 = inactive; ? = inconclusive; - = no result given; [ ] = remark or other dose. In the library only some 7.4% were active in any assay of this set; here they are far more common. Calls follow the shape of the dose curve; as a rule, active = well fitted curve in the direction sought with a large enough effect; inconclusive = small, poorly fitted or top-dose-only effect, or another doubt; inactive = no such curve, though single readings can be large; an effect the other way counts as inactive or inconclusive.

SMILES	ELG1 genotoxic	FLuc counter	NPC1 promoter act	Rab9 promoter act	SMN2 splice enh
N#CC(C(=O)C12CC3CC(CC(C3)C1)C2)c1nc2ccccc2[nH]1 (stereo not given)	0	10.7µM	0	0	0
O=C1NC(=S)NC(=O)C12C(c1ccc(F)cc1)NC(=S)NC2c1ccc(F)cc1 (stereo not given)	0	0	0	0	1.6µM
O=C1NC(=O)N(c2ccc(Br)cc2)C(=O)/C1=C/c1ccsc1	0	?	0	0	-
COc1cccc(NC(=O)CCc2nc(-c3ccc(C(C)(C)C)cc3)no2)c1	-	2.69µM	-	-	0
O=c1[nH]c(O)c(N=Nc2ccc(S(=O)(=O)N3CCOCC3)cc2)c(=O)[nH]1	0	0	0	0	0
CC(=O)Nc1ccc(NC(=O)Oc2ccccc2)cc1	0	?	0	0	0
COc1ccc(N=Nc2c(O)[nH]c(=S)[nH]c2=O)cc1	?	6µM	1.6µM	1.8µM	18µM
O=C(O)[C@@H](Br)[C@H](Br)C(=O)O	-	-	-	-	0[9.22 µM]
C[C@@H]1O[C@H](OC2[C@@H](O)[C@H](O)C(O)[C@H](O)[C@H]2O)[C@@H](N)C[C@@H]1N=C(N)C(=O)O (stereo not given in full)	-	-	-	-	0[9.22 µM]
CC(C)CC(=O)C[C@H](O)C(Cl)(Cl)Cl	-	-	-	-	0[9.22 µM]
COc1ccc(OC(=O)Nc2ccccc2)cc1	?	?	0	0	?
C[C@H](Br)CN(C[C@H](C)Br)c1ccc2c(c1)Cc1ccccc1-2	-	-	-	-	0[9.22 µM]
O=C1NC(=O)C(=Cc2ccc(-c3ccccc3[N+](=O)[O-])o2)C(=O)N1	0	?	0	0	-
[N-]=[N+]=[N-]	-	-	-	-	0
CN(CC(=O)N1CCc2ccccc21)S(=O)(=O)c1cccs1	10.3µM	12µM	2.82µM	3.55µM	11.2µM
O=C(O)CCn1cc(C=C2C(=O)NC(=S)NC2=O)c(-c2cccc(Cl)c2)n1	0	21.3µM	0	0	-
NS(=O)(=O)c1ccc(N=Nc2c(O)[nH]c(=S)[nH]c2=O)cc1	0	?	0	0	-
c1ccc2c([C@@H]3CCN(CCN4CCOCC4)C3)c[nH]c2c1	-	-	-	-	0[9.22 µM]
O=C(Nc1ccc(Cl)cc1)OC1CN2CCC1CC2 (stereo not given)	?	15µM	?	?	-
Cc1cc(C(=O)N=Nc2c(O)n(C)c3ccccc23)c(C)o1	7.3µM	2.7µM	2.5µM	3.5µM	7.1µM
C=CCc1ccc(OC(=O)NC2CCCCC2)c(OC)c1	?	11µM	?	3.5µM	-
Nc1nc2c(ncn2[C@@H]2O[C@H](CO)[C@@H](O)[C@@H]2O)c(=[SH+])[nH]1.O=[N+]([O-])c1ccc(O)[c]([Hg])c1	-	-	-	-	0[9.22 µM]
Cc1noc(C(=O)Nc2sc3c(c2C#N)CCC3)c1Cl	0	15.1µM	0	0	0
CN1CCN(C(=O)COc2ccc3ccccc3c2)CC1	0	0	0	0	-
CN(C)C(=O)Oc1ccc(OCc2nc3ccccc3[nH]2)cc1	?	1.51µM	?	0.447µM	7.08µM
SMILES	ELG1 genotoxic	FLuc counter	NPC1 promoter act	Rab9 promoter act	SMN2 splice enh
Cc1c(C(=O)N2CCOCC2)sc2nc(-c3ccccc3)cn12	?	16.9µM	3.98µM	2.51µM	?
CCOc1ccc(NC(=O)c2ccc(NC(=O)COC(=O)Cc3ccccc3)cc2)cc1	?	0	?	?	20µM
CNC(=O)Oc1ccc(C(=O)N2c3ccccc3NC(=O)C2C)cc1 (stereo not given)	0	0	0	0	-
CC(Cc1ccccc1)NC(=O)NC(C)Cc1ccccc1 (stereo not given)	12µM	13µM	?	2.8µM	-
Cc1nc2ccc(NC(=O)c3ccc(Cl)s3)cc2s1	9.2µM	?	3.16µM	1.58µM	14.1µM
O=c1[nH]c(=S)[nH]c(O)c1N=Nc1ccc2c(c1)OCCO2	?	0.85µM	?	2.5µM	-
COc1cccc(N=Nc2c(O)[nH]c(=S)[nH]c2=O)c1	?	13µM	0	?	-
O=C1NC(=O)N(CC2CCCO2)C(=O)/C1=C/c1cccs1 (stereo not given)	0	?	0	0	-
Cc1ccc2ccccc2c1C	-	-	-	-	0
CN1CCN(C(=O)COc2ccc(-c3nc4ccccc4s3)cc2)CC1	?	0.15µM	0.63µM	0.32µM	4µM
